DT40 TDP1 no CPT: qHTS for Inhibitors of human tyrosyl-DNA phosphodiesterase 1 (TDP1): qHTS in cells in absence of CPT | DT40 Tdp1-/- hTDP1 cells, no CPT, ATP luminescence, 48 h | Potency, µM (titrated, usually from 46.2 µM), for the others: top-dose activity change, negative = growth inhibition, usual class: inhibitors | 15% of 420,000 active; further: potency means the concentration at half of the fitted maximal effect; nearly all actives have a fitted effect of over 55% in size
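DT40 Tdp1-/-;hTDP1 cells, no CPT (DMSO vehicle only), 400 cells/well; compounds pin-transferred; ≥48 hr, 37 °C; CellTiter-Glo 30 min RT dark, luminescence read.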
HT1080 IDH1KD tx: kills HT-1080 cells with IDH1 knockdown. HT-1080 IDH1 knockdown viability, ATP luminescence, 48 h. Potency, µM (highest dose often 46.1 µM), for the others: at the top dose activity, negative = toxicity, hits mostly cytotoxic. 2% of 360,000 active;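 further: potency means the concentration at half of the fitted maximal effect; 0% = DMSO wells and -100% = cell-free medium wells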
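Cytotoxicity counter-line: IDH1KD HT-1080, 48 h, CellTiter-Glo. Curves classed by r2, magnitude and activity.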
HT1080-NT tox: kills 2HG-producing HT-1080-NT fibrosarcoma cells. HT-1080-NT fibrosarcoma viability, CellTiter-Glo ATP luminescence, 48 h. Potency, µM (titrated, usually from 46.1 µM), inactives show at the highest dose activity, negative = less viability, usual class: cytotoxic. 1.6% of 360,000 active. AID 686970;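 further: NT is the 2HG producing partner of a matched IDH1 knockdown line; potency means the concentration at half of the fitted maximal effect; 0% = DMSO-treated cells and -100% = media-only wells without cells; nearly all actives have a fitted effect of over 55% in size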
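A 48-hour cytotoxicity screen used HT-1080-NT cells plated 2 hours before compound delivery. ATP-based CellTiter-Glo luminescence measured viability, normalized to DMSO and no-cell controls.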
IL1B secr inh: blocks inflammasome-driven IL-1 beta release | THP-1 LPS/ATP IL-1B secretion, AlphaLISA, 16 h; active compounds read low | activity change, % at 57.5 µM | 4.7% of 360,000 active | AID 743279; in the data active means activity change below about -50%; inconclusive means mostly about -30% to -49%
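Secreted IL-1B measured by AlphaLISA bead assay after 16 h compound exposure of THP-1 cells; compounds (final up to 57.5 uM) added 1 h before LPS (250 ng/mL) and ATP (1.25 mM) stimulation; lower signal means less secretion.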
ELG1 repair inh: inhibitors of ELG1-dependent DNA repair in HEK293T cells; 2.3% of 330,000 active; Potency, µM (top dose mostly 46.1 µM), for the others: top-dose activity change, negative = inhibition, usual class: inhibitors; HEK293T ELG1-luciferase reporter, luminescence, 16 h; DNA damage induced by 5-fluorouridine; further: potency means the concentration at half of the fitted maximal effect; nearly all actives have a fitted effect of over 55% in size
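Cells (2,000 per well) received 5-fluorouridine plus test compound or DMSO and were incubated 16 hr at 37 °C, 5% CO2. Luciferase activity was read by luminescence 30 min after ONE-Glo addition; signal suppression marked inhibition of damage-induced ELG1 function.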
TDP1 cell CPT: growth inhibition of DT40 Tdp1-/-;hTDP1 cells with camptothecin (screen for TDP1 inhibitors); chicken DT40 Tdp1-/-;hTDP1 cells + 20 nM CPT, ATP luminescence, 48 h; Potency, µM (titrated, usually from 46.2 µM), without a hit: top-dose activity change, negative = growth inhibition, actives largely listed as inhibitors; 12% of 420,000 active; AID 686979; further: potency means the concentration at half of the fitted maximal effect; nearly all actives have a fitted effect of over 55% in size
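Chicken DT40 Tdp1-/- cells stably complemented with human TDP1 were seeded at 400 cells/well in medium containing 20 nM camptothecin, exposed to pin-transferred compounds, and grown at 37 °C for at least 48 hr. Viability was read as ATP luminescence.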
Active calls of the source: *; ? = inconclusive; / = no result given. Sampled rows, rich in hits. Any-hit rate of the full collection: about 19%. Unless noted, the call rests on the fitted dose curve; in most records, active means well fitted curve in the direction sought with a large enough effect; inconclusive means small, poorly fitted or top-dose-only effect, or another doubt; inactive means no such curve, though single readings can be large; an effect the other way counts as inactive or inconclusive. Unless noted, on the % scale 0 is the no-effect control and ±100 the full control effect.

SMILES	DT40 TDP1 no CPT	HT1080 IDH1KD tx	HT1080-NT tox	IL1B secr inh	ELG1 repair inh	TDP1 cell CPT
CN(C)S(=O)(=O)c1cc(C(=O)OCCn2cnc3c2c(=O)n(C)c(=O)n3C)ccc1Cl	?	-0.4%	0.0%	8.7	?	-14.5%
Cc1ccccc1N1C(=O)C(Cl)=C(N2CCCCCC2)C1=O	?	-6.0%	-1.4%	10.2	-15.4%	29.1µM*
COc1cc(CN(C2CCCCC2C)S(=O)(=O)c2ccc(S(=O)(=O)NC3CC3)cc2)cc(OC)c1OC (stereo not given)	?	-5.1%	-4.9%	19.1	18.4µM*	?
O=C(c1ccc2c(c1)OCO2)N1CCN(c2cccc(C(F)(F)F)c2)CC1	20.6µM*	?	18.4µM*	-15.8	?	18.4µM*
CN(Cc1ccc(OCC(O)CN(C)Cc2ccccc2)cc1)Cc1nccn1C (stereo not given)	?	-6.2%	-9.5%	-11.4	-1.6%	?
NS(=O)(=O)c1ccc(NC2=CC(c3ccc([N+](=O)[O-])cc3)N(c3ccc(S(N)(=O)=O)cc3)C2=O)cc1 (stereo not given)	9.2%	-0.4%	-1.6%	5.3	24.4%	-1.8%
Cc1ccccc1-c1noc(CSc2nnc(Cc3ccccc3)n2-c2ccc(F)cc2)n1	9.2µM*	/	/	/	/	?
c1ccc(Sc2nc(N3CCCCC3)nc(N3CCCCC3)n2)nc1	18.4µM*	1.6%	4.4%	23.0	/	?
O=S(=O)(c1cccc(Cl)c1)N1CCSc2ccccc21	-3.9%	-1.5%	-0.7%	18.5	?	-11.6%
CCn1c(C(=O)N2CCC(C(=O)NCCc3ccccc3)CC2)cc2sccc21	25.9µM*	/	/	/	/	?
COc1ccc(NC(=O)CCn2c(=O)c3cccn3c3cccnc32)cc1Cl	-23.6%	/	/	/	/	-0.4%
O=C(C1CC(=O)N(c2ccc3c(c2)OCCO3)C1)N1CCN(c2ccccc2O)CC1 (stereo not given)	?	-1.4%	-3.9%	-9.0	-3.3%	20.6µM*
CCOC(=O)N1C2=NC(C(=O)OC)=C(C(=O)OC)[C@@H]3N(C)c4ccccc4[C@]23C[C@H]1C(=O)OC	18.4µM*	-2.5%	0.5%	0.0	15.2%	16.4µM*
COc1cc(NC(=O)C2(C)CCN2C(C)C)cc(OC)c1OC (stereo not given)	2.8%	-3.0%	14.7%	-7.5	/	-0.7%
O=C(Cc1n[nH]c(=O)c2ccccc12)NCc1ccccc1	-19.9%	2.0%	9.4%	9.7	3.2%	?
CCCNC(=O)c1ccccc1NC(=O)c1ccc(CSc2ccccc2)cc1	20.6µM*	-17.1%	-24.8%	-0.3	?	?
Clc1ccc(-c2csc(=Nc3ccccc3)n2Cc2ccc3c(c2)OCO3)cc1	10.3µM*	/	/	/	/	20.6µM*
COc1cccc(-c2ccc(=O)n(CC(=O)Nc3ccc(S(=O)(=O)NCC(C)C)cc3)n2)c1	/	/	/	/	-3.4%	/
CC1=C/C(=C/N(C)c2ccccc2)C(=O)S1	25.9µM*	1.8%	12.6%	-11.2	?	20.6µM*
NC(CCc1ccccc1)c1csc(Nc2ccc(C(=O)c3ccccc3)cc2)n1 (stereo not given)	18.4µM*	?	?	?	/	16.4µM*
CC(=O)c1ccc(S(=O)(=O)N(C)C(C)CCc2ccco2)cc1 (stereo not given)	-18.1%	12.2%	5.7%	0.0	0.8%	?
O=C(Cn1c(=O)n(-c2ccc(F)c(Cl)c2)c(=O)c2sc3ccccc3c21)NC1CCCCC1	-2.0%	/	/	/	/	-20.1%

Screening data: PubChem, National Center for Advancing Translational Sciences (NCATS)
